# The source made the active and inactive calls. Rule for the calls: active = hit-call score of the fitted dose curve at least 0.9, where 1 is the maximum; inactive = score below 0.9.
# Read-out: Interleukin-1 alpha (IL1a), IL1A (gene 3552)
# Experiment: BSK_LPS_IL1a: BioMAP Diversity Plus: LPS Assay for Interleukin-1 alpha (IL1a) Biomarker Activity (AID 2283080)
# Settings: primary human HUVEC with PBMC; actives raise or lower the signal
# Procedure, shortened: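 Measured: IL-1 alpha via ELISA at 24 h in LPS-activated human umbilical vein endothelium–PBMC co-culture. Baseline: DMSO, bidirectional fitting.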
SMILES,outcome,AC50
Cc1ccc(N)cc1,inactive,–
[O-][Cl+]O,inactive,–
O=[N+]([O-])c1ccc(Oc2ccc(Cl)cc2Cl)cc1,–,27.2 µM (active)
CN(C)c1ccc(C(=O)c2ccc(N(C)C)cc2)cc1,inactive,–
CC(C)(C)C(O)(CCc1ccc(Cl)cc1)Cn1cncn1 (stereo not drawn),inactive,–
Nc1ccc(N=Nc2ccccc2)cc1,inactive,–
CCOC(=O)[C@]1(c2ccccc2)Oc2ccccc2[C@@H]1N,inactive,–
CO[C@@H]1[C@H](OC(=O)NC(=O)CCl)CC[C@]2(CO2)[C@H]1[C@@]1(C)O[C@@H]1CC=C(C)C,–,6.19 µM (active)
O=P(OCCCl)(OCCCl)OCCCl,inactive,–
O=C1CCCO1,inactive,–
CCN(CC)CCO,inactive,–
CCCCCOC(=O)c1ccccc1C(=O)OCCCCC,inactive,–
COc1cc(C=O)cc2c1[C@H](COC(N)=O)[C@]1(OC(C)=O)ON2C[C@H]2[C@@H]1N2C(C)=O,–,19.7 µM (active)
CC(C)(C)OOC(C)(C)CCC(C)(C)OOC(C)(C)C,inactive,–
c1ccc2c(c1)-c1cccc3cccc-2c13,inactive,–
CS(=O)(=O)NC(=O)c1cc(Oc2ccc(C(F)(F)F)cc2Cl)ccc1[N+](=O)[O-],inactive,–
OCCCl,inactive,–
[Cl-].[Cl-].[Hg+2],inactive,–
Clc1ccc(C(c2ccc(Cl)cc2)C(Cl)Cl)cc1,–,28.6 µM (active)
CCCCC(CC)COC(=O)c1ccc(C(=O)OCC(CC)CCCC)c(C(=O)OCC(CC)CCCC)c1 (stereo not drawn),inactive,–
N#CC(Br)Br,inactive,–
Cn1cc(-c2ccccc2)c(=O)c(-c2cccc(C(F)(F)F)c2)c1,inactive,–
O=C(N[C@H](c1ccccc1)[C@@H]1CN2CCC1CC2)c1c(Cl)ccc(C(F)(F)F)c1Cl,inactive,–
OCCOCCO,inactive,–
CN(C)c1ccccc1,inactive,–
CCOc1cccc(C2(N3CCN(c4ccccc4)CC3)CCC(C)CC2)c1 (stereo not drawn),inactive,–
CCC[CH2][Sn]([Cl])([CH2]CCC)[CH2]CCC,–,0.344 µM (active)
COC(=O)Nc1nc2ccccc2[nH]1,inactive,–

# From PubChem BioAssay (EPA / NIEHS)
